# Measured values: publication PMC7862700, “An all-to-all approach to the identification of sequence-specific readers for epigenetic DNA modifications on cytosine”
# Tests used:
# Experiment in all cases: DAPPL (digital affinity profiling via proximity ligation, sequencing); 10 mM Tris-HCl pH 7.5, 50 mM NaCl, 1 mM DTT, 4% glycerol, room temperature, 30 min; GST-TFs on glutathione beads, 16-mer random dsDNA library, 0.1% formaldehyde crosslink after washing; high values mean tight binding
# FEV = target: T1, FEV (Homo sapiens, UniProt Q99581 1-238); conditions: protein: recombinant; tags: N-terminal GST; dsDNA, one strand shown
# T1 sequence: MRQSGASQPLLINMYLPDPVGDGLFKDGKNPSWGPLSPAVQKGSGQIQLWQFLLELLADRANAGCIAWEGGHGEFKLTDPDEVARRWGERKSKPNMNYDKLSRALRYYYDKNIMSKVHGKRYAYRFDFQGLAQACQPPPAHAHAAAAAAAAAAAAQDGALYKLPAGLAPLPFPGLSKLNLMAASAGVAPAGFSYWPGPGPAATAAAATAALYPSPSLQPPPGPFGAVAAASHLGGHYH
# Outline: (§1)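 Pools of DNA-barcoded human transcription factors, expressed in yeast as GST fusions on glutathione beads and combined with a tag-only sample, were incubated with 200 nmole of a 16-mer random double-stranded DNA library. Incubation took 30 min at room temperature in Tris/NaCl/DTT/glycerol buffer and was followed by washing, 0.1% formaldehyde crosslinking, proximity ligation (BsaI/T4 ligase, 1 h, 37 °C), PCR amplification and sequencing on an Illumina NextSeq500. Binding signal is the ratio of a hexamer's read frequency for a factor to its frequency for the tag-only sample.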
# ETV5 = ETV5 (Homo sapiens, UniProt P41161 1-510); conditions: protein: recombinant; tags: N-terminal GST; dsDNA, one strand shown
# Outline: as §1
# HSF1 = HSF1 (Homo sapiens, UniProt Q00613 1-529); conditions: protein: recombinant; tags: N-terminal GST; chain copies: 3; dsDNA, one strand shown
# Outline: as §1
# SPIC = target: T2, SPIC (Homo sapiens, UniProt Q8N5J4 1-248); conditions: protein: recombinant; tags: N-terminal GST; dsDNA, one strand shown
# T2 sequence: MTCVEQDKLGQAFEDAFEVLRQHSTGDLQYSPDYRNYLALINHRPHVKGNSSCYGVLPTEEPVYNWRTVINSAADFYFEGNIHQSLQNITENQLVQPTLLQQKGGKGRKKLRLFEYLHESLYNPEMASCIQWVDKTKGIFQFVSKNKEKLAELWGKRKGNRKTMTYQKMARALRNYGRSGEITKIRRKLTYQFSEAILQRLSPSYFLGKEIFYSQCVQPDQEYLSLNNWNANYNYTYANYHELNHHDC
# Outline: as §1
# ELF4 = ELF4 (Homo sapiens, UniProt Q99607 1-663); conditions: protein: recombinant; tags: N-terminal GST; dsDNA, one strand shown
# Outline: as §1
# ELK4 = target: T3, ELK4 (Homo sapiens, UniProt P28324-2 1-405); conditions: protein: recombinant; tags: N-terminal GST; dsDNA, one strand shown
# T3 sequence: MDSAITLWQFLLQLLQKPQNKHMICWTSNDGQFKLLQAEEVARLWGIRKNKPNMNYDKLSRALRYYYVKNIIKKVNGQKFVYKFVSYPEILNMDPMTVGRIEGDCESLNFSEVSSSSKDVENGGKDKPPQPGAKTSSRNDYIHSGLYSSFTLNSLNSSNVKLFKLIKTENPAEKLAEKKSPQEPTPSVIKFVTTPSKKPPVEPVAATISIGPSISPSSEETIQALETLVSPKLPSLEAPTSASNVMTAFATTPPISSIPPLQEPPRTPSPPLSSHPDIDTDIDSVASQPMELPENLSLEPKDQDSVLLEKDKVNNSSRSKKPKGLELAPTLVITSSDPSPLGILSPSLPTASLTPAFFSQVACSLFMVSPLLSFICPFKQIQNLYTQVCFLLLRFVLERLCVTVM
# Outline: as §1
# ETV2 = target: T4, ETV2 (Homo sapiens, UniProt O00321 1-342); conditions: protein: recombinant; tags: N-terminal GST; dsDNA, one strand shown
# T4 sequence: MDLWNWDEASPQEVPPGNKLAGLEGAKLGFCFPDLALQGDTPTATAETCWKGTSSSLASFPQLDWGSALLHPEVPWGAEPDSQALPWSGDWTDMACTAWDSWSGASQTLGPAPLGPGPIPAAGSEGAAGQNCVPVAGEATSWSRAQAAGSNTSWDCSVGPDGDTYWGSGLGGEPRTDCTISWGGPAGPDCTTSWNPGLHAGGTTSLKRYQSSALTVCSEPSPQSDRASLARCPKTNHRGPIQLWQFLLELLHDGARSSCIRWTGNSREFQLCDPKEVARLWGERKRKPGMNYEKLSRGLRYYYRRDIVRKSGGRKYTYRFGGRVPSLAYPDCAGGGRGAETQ
# Outline: as §1
# ELF3 = target: T5, ELF3 (Homo sapiens, UniProt P78545 1-371); conditions: protein: recombinant; tags: N-terminal GST; dsDNA, one strand shown
# T5 sequence: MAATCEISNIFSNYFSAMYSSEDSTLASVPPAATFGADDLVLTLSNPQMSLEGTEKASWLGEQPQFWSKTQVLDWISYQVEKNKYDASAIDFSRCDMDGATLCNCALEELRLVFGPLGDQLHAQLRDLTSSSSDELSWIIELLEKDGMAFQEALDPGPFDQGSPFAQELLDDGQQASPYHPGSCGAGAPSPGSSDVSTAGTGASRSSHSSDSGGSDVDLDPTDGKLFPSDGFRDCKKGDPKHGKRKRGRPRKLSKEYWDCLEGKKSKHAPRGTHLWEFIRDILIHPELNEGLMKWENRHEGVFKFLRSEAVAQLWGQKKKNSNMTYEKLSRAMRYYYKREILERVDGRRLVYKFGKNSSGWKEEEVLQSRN
# Outline: as §1
# CRX = CRX (Homo sapiens, UniProt O43186 1-299); conditions: protein: recombinant; tags: N-terminal GST; dsDNA, one strand shown
# Outline: as §1
# ETV1 = ETV1 (Homo sapiens, UniProt P50549 1-477); conditions: protein: recombinant; tags: N-terminal GST; dsDNA, one strand shown
# Outline: as §1
# ERF = target: T6, ERF (Homo sapiens, UniProt P50548 1-548); conditions: protein: recombinant; tags: N-terminal GST; dsDNA, one strand shown
# T6 sequence: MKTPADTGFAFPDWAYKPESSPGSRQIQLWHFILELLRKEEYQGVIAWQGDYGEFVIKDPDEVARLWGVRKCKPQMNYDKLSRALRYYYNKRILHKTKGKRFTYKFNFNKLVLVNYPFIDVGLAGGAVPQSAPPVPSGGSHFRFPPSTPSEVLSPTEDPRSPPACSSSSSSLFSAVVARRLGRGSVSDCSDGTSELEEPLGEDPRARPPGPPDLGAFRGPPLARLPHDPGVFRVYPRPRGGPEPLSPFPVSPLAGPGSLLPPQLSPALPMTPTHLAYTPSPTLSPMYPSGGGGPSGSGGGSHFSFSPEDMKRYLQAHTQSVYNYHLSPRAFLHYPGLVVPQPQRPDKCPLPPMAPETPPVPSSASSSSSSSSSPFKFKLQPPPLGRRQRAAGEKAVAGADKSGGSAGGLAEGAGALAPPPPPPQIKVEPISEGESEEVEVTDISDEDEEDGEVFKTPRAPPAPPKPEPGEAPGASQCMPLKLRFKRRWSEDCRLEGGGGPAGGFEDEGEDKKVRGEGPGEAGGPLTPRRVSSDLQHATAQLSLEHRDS
# Outline: as §1
# ETV3L = target: T7, ETV3L (Homo sapiens, UniProt Q6ZN32 1-361); conditions: protein: recombinant; tags: N-terminal GST; dsDNA, one strand shown
# T7 sequence: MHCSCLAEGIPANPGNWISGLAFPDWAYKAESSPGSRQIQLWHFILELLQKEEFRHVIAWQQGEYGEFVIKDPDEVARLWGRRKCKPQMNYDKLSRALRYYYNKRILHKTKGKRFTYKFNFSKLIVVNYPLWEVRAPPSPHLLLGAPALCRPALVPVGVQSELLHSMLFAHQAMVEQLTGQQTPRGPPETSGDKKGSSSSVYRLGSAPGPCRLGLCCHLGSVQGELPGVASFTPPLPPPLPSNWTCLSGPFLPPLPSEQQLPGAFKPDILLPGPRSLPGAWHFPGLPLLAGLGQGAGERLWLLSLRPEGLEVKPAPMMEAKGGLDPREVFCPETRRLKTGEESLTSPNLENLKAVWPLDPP
# Outline: as §1
# ETS2 = target: T8, ETS2 (Homo sapiens, UniProt P15036 1-469); conditions: protein: recombinant; tags: N-terminal GST; dsDNA, one strand shown
# T8 sequence: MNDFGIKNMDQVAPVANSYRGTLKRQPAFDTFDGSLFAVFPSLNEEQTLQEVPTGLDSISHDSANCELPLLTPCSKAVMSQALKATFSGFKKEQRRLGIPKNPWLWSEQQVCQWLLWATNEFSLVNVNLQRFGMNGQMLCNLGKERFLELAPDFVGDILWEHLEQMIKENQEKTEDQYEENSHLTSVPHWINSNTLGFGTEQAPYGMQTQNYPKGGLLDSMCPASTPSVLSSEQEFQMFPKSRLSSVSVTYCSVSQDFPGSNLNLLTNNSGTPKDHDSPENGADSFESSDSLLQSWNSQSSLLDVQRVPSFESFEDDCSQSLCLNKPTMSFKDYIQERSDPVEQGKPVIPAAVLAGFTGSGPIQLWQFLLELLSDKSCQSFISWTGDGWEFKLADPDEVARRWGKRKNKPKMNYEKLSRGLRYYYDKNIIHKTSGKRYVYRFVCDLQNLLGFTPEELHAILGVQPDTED
# Outline: as §1
# SPDEF = target: T9, SPDEF (Homo sapiens, UniProt O95238 1-335); conditions: protein: recombinant; tags: N-terminal GST; dsDNA, one strand shown
# T9 sequence: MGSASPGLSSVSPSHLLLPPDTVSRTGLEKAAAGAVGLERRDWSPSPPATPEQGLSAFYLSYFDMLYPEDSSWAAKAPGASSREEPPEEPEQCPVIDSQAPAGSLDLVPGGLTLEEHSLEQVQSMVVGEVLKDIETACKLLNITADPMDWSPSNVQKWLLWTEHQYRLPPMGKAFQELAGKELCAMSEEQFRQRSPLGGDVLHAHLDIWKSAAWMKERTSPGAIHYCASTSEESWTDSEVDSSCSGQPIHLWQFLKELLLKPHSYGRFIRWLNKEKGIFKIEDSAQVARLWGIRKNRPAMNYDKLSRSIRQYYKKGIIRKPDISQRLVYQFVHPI
# Outline: as §1
# ETV7 = target: T10, ETV7 (Homo sapiens, UniProt Q9Y603 1-341); conditions: protein: recombinant; tags: N-terminal GST; dsDNA, one strand shown
# T10 sequence: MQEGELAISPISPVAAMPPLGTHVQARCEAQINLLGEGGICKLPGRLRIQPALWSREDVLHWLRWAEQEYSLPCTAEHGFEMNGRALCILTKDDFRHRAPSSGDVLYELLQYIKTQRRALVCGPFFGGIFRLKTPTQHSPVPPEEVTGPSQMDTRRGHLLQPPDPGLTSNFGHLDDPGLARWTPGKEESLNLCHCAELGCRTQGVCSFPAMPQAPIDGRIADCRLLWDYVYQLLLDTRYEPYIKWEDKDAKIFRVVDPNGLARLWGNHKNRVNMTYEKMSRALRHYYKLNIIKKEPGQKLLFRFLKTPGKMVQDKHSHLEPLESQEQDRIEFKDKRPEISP
# Outline: as §1
# ELF5 = target: T11, ELF5 (Homo sapiens, UniProt Q9UKW6-2 1-255); conditions: protein: recombinant; tags: N-terminal GST; dsDNA, one strand shown
# T11 sequence: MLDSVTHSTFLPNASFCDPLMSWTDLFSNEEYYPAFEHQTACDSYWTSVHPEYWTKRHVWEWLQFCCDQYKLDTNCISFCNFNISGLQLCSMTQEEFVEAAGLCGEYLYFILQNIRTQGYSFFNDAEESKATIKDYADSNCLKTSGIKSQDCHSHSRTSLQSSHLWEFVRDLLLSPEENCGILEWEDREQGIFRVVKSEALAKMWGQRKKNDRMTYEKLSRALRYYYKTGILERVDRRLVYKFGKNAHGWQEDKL
# Outline: as §1
# ETV3 = target: T12, ETV3 (Homo sapiens, UniProt P41162-2 1-143); conditions: protein: recombinant; tags: N-terminal GST; dsDNA, one strand shown
# T12 sequence: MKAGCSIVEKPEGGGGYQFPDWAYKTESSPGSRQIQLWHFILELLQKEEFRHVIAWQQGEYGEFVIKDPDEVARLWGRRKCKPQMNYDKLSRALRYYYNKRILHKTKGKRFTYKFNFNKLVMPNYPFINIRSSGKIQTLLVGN
# Outline: as §1
# ETV6 = ETV6 (Homo sapiens, UniProt P41212 1-452); conditions: protein: recombinant; tags: N-terminal GST; dsDNA, one strand shown
# Outline: as §1
# CRX, sequence (O43186 whole entry): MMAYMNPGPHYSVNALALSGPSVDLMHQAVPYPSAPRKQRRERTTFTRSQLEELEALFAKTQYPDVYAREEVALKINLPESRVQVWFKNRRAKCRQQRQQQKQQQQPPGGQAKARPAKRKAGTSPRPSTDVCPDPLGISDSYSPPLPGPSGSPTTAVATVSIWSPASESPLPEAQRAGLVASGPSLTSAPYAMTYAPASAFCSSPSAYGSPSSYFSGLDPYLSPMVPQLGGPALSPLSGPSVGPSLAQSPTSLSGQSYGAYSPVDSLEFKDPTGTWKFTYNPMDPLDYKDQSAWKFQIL
# HSF1, sequence (Q00613 whole entry): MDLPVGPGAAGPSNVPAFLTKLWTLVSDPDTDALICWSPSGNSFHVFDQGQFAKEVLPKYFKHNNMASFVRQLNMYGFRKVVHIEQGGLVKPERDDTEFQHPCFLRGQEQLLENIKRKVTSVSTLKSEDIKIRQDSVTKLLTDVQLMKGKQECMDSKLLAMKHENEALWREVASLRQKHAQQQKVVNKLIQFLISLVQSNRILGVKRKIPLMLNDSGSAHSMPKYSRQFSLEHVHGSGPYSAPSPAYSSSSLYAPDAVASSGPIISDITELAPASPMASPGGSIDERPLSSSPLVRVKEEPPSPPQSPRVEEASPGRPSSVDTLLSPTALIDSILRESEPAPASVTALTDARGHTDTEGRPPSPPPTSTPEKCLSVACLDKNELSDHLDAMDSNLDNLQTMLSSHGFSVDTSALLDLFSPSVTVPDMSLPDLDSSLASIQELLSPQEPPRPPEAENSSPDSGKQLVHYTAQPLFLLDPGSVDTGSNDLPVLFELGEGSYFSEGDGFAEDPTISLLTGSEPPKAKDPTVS
# ELF4, sequence (Q99607 whole entry): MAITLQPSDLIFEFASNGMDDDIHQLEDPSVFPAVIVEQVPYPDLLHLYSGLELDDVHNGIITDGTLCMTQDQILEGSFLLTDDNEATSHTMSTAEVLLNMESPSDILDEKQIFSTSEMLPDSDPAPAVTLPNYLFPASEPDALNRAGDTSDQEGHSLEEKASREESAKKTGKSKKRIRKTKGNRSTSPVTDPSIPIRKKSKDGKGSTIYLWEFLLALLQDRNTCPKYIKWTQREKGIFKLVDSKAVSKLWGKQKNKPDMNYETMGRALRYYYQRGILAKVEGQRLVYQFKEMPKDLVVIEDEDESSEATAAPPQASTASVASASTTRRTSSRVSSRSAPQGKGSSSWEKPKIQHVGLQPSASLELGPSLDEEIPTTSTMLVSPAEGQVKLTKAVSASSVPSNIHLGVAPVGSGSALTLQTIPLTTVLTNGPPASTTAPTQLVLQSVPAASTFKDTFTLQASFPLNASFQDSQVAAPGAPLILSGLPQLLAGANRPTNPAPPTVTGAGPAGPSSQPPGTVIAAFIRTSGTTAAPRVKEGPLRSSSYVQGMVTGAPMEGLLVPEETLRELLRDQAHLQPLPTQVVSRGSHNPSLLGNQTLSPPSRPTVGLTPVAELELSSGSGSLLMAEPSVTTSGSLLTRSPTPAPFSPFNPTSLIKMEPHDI
# ETV5, sequence (P41161 whole entry): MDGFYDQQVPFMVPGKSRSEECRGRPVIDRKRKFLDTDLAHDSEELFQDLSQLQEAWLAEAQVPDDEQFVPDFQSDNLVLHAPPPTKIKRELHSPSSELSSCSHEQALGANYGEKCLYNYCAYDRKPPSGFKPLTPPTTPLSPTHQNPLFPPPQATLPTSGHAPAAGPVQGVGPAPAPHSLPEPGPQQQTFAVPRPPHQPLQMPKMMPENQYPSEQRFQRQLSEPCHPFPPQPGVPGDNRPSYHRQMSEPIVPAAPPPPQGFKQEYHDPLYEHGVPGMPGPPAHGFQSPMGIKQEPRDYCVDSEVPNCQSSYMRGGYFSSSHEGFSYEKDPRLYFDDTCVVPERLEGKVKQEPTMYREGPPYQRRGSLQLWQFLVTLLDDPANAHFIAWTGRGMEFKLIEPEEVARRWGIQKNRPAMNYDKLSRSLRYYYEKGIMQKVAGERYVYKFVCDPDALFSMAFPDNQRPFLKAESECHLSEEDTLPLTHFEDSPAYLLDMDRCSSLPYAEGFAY
# ETV1, sequence (P50549 whole entry): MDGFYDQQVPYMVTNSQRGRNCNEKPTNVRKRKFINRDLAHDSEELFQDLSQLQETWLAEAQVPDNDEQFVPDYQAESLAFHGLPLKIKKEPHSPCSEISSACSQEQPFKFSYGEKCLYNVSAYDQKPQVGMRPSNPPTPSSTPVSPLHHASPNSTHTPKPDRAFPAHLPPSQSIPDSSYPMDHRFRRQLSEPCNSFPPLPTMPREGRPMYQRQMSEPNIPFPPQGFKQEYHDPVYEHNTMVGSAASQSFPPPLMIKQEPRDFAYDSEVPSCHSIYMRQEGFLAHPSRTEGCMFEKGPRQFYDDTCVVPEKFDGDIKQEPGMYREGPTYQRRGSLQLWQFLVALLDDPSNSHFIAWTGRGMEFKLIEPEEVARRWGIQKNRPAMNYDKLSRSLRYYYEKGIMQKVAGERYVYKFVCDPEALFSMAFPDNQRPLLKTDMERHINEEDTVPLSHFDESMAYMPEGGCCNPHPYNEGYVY
# ETV6, sequence (P41212 whole entry): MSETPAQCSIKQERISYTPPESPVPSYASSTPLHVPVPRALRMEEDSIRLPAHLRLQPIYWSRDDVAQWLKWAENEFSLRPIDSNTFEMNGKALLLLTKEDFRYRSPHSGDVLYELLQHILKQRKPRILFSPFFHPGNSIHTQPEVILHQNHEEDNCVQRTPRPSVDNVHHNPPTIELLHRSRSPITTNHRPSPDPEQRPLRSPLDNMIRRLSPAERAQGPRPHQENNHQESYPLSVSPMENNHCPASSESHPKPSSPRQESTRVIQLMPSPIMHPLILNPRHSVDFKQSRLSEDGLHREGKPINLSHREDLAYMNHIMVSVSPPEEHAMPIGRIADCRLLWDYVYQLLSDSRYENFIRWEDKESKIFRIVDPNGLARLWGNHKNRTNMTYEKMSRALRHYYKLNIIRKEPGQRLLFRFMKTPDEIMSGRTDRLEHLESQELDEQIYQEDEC
sequence,measurement,setting,value
TTGTAT,binding signal,FEV,"1.26 fold enrichment (6-mer frequency, TF over GST control)"
same,binding signal,ETV5,"1.26 fold enrichment (6-mer frequency, TF over GST control)"
same,binding signal,HSF1,"1.21 fold enrichment (6-mer frequency, TF over GST control)"
same,binding signal,SPIC,"1.28 fold enrichment (6-mer frequency, TF over GST control)"
same,binding signal,ELF4,"1.35 fold enrichment (6-mer frequency, TF over GST control)"
same,binding signal,ELK4,"1.43 fold enrichment (6-mer frequency, TF over GST control)"
same,binding signal,ETV2,"1.4 fold enrichment (6-mer frequency, TF over GST control)"
same,binding signal,ELF3,"1.34 fold enrichment (6-mer frequency, TF over GST control)"
same,binding signal,CRX,"1.42 fold enrichment (6-mer frequency, TF over GST control)"
same,binding signal,ETV1,"1.3 fold enrichment (6-mer frequency, TF over GST control)"
same,binding signal,ERF,"1.28 fold enrichment (6-mer frequency, TF over GST control)"
same,binding signal,ETV3L,"1.37 fold enrichment (6-mer frequency, TF over GST control)"
same,binding signal,ETS2,"1.4 fold enrichment (6-mer frequency, TF over GST control)"
same,binding signal,SPDEF,"1.41 fold enrichment (6-mer frequency, TF over GST control)"
same,binding signal,ETV7,"1.21 fold enrichment (6-mer frequency, TF over GST control)"
same,binding signal,ELF5,"1.35 fold enrichment (6-mer frequency, TF over GST control)"
same,binding signal,ETV3,"1.41 fold enrichment (6-mer frequency, TF over GST control)"
same,binding signal,ETV6,"1.25 fold enrichment (6-mer frequency, TF over GST control)"
